# High-throughput results from PubChem BioAssay.
# TDP1 block: qHTS Assay for Inhibitors of Tyrosyl-DNA Phosphodiesterase (TDP1); Tyrosyl-DNA phosphodiesterase 1 (Homo sapiens), Q9NUW8; recombinant TDP1, AlphaScreen DNA substrate cleavage; Potency, µM (highest dose often 130 µM), for the others: at the top dose activity change, negative = inhibition, most hits filed as inhibitors; actives 0.28% (n = 350,000); further: potency means the concentration at half of the fitted maximal effect; nearly all actives have a fitted effect of over 40% in size
# Target sequence (Q9NUW8 whole entry, looked up): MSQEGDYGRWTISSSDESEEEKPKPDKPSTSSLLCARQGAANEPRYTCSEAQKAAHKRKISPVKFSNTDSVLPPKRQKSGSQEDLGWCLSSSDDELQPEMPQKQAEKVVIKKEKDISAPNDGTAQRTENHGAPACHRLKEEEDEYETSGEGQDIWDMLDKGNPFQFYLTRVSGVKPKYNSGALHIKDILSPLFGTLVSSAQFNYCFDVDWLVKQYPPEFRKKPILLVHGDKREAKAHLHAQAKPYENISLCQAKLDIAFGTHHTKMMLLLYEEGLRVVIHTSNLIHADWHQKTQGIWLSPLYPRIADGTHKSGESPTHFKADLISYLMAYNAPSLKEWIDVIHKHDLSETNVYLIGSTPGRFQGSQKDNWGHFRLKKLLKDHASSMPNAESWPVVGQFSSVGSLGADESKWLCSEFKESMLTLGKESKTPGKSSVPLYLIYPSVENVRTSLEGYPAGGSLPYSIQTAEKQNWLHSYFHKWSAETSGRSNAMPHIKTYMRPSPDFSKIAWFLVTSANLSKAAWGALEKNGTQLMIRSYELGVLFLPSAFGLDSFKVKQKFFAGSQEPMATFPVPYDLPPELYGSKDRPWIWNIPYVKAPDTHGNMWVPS
#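 Signal: AlphaScreen proximity between streptavidin donor and anti-FITC acceptor beads on intact substrate. Reaction: Tdp1 1 nM, substrate 15 nM final, 5 min RT after 15 min compound preincubation.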
# IL1B secr inh: qHTS for Inhibitors of Inflammasome Signaling: IL-1-beta AlphaLISA Primary Screen. THP-1 LPS/ATP IL-1B secretion, AlphaLISA, 16 h; active compounds read low. actives 4.7% (n = 360,000). AID 743279, 2014. activity change, % at 57.5 µM; in the data active means activity change below about -50%; inconclusive means mostly about -30% to -49%
#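 THP-1 cells pretreated 1 hr with compounds (up to 57.5 uM final), then stimulated with LPS (250 ng/mL final) plus ATP (1.25 mM final); secreted IL-1B measured by AlphaLISA after 16 hr, decreased signal indicating inhibition.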
# ELG1 DNA repair: qHTS screen for small molecules that inhibit ELG1-dependent DNA repair in human embryonic kidney (HEK293T) cells expressing luciferase-tagged ELG1; actives 2.3% (n = 330,000); AID 504467, 2011; HEK293T ELG1-luciferase reporter, luminescence, 16 h; DNA damage induced by 5-fluorouridine; Potency, µM (top dose mostly 46.1 µM), for inactives: top-dose activity change, negative = inhibition, most hits filed as inhibitors; further: potency means the concentration at half of the fitted maximal effect; nearly all actives have a fitted effect of over 55% in size
#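 DMSO vehicle served as the neutral condition. Each well held 2,000 cells given 5-fluorouridine plus compound; after 16 hr at 37 °C/5% CO2, ONE-Glo was added and luciferase measured 30 min later.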
# TDP1 cell noCPT: qHTS for Inhibitors of human tyrosyl-DNA phosphodiesterase 1 (TDP1): qHTS in cells in absence of CPT | DT40 Tdp1-/- hTDP1 cells, no CPT, ATP luminescence, 48 h | actives 15% (n = 420,000) | AID 686978, 2013 | Potency, µM (highest dose often 46.2 µM), without a hit: at the top dose activity change, negative = growth inhibition, most hits filed as inhibitors; further: potency means the concentration at half of the fitted maximal effect; nearly all actives have a fitted effect of over 55% in size
#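 Growth of hTDP1-complemented DT40 Tdp1-knockout cells is measured by ATP luminescence after at least 48 hr compound exposure at 37 °C, with DMSO substituting for the 20 nM CPT used in the parallel screen.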
# Giardia kill: Small Molecules that selectively kill Giardia lamblia: qHTS | actives 0.15% (n = 340,000) | Giardia lamblia trophozoite viability | activity change, % at 7.66 µM, hits read low; in the data active means activity change below about -80%; inconclusive means between about -30% and that limit;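 further: parasites exposed to compound for two days anaerobically before the ATP read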
#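 Trophozoites 100 cells/well + cpd; 48 hrs, 37 deg C, anaerobic. ATPLite 1-Step added, 15-30 min RT, luminescence read (ATP-based viability).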
# DT40 TDP1 CPT: qHTS for Inhibitors of human tyrosyl-DNA phosphodiesterase 1 (TDP1): qHTS in cells in presence of CPT; chicken DT40 Tdp1-/-;hTDP1 cells + 20 nM CPT, ATP luminescence, 48 h; Potency, µM (titrated, usually from 46.2 µM), without a hit: top-dose activity change, negative = growth inhibition, actives largely listed as inhibitors; actives 12% (n = 420,000); AID 686979, 2013; further: potency means the concentration at half of the fitted maximal effect; nearly all actives have a fitted effect of over 55% in size
#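 Cell growth measured by CellTiter-Glo luminescence after a minimum 48 h, 37 C compound exposure with 20 nM CPT in Tdp1-knockout DT40 cells stably expressing hTDP1, seeded 400/well; qHTS titration format.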
# The depositor's hits bear a star; ? = inconclusive; . = no result given; ! = not confirmed by another sample; [ ] = dose if it differs, or a comment. Most compounds without a hit are left out; they make up all but 19% or so of the library. Unless noted, the call rests on the fitted dose curve; in most records, active means well fitted curve in the direction sought with a large enough effect; inconclusive means small, poorly fitted or top-dose-only effect, or another doubt; inactive means no such curve, though single readings can be large; an effect the other way counts as inactive or inconclusive. On the % scale 0 is the no-effect control and ±100 the full control effect.
SMILES,TDP1 block,IL1B secr inh,ELG1 DNA repair,TDP1 cell noCPT,Giardia kill,DT40 TDP1 CPT
Clc1ccc(-c2c[n+]3c(n2-c2ccccc2)SCC3)cc1,4%,?,7.3µM*,?,8,?
Cc1ccc(CN2CCC(CNc3ncnc4onc(-c5ccc(Cl)cc5)c34)CC2)cc1,-5%,.,.,16µM*,.,18µM*
O=C(COC(=O)c1ccc(F)c(S(=O)(=O)N2CCOCC2)c1)Nc1ccc2c(c1)OCO2,-1%,9,0%,3%,-11,9%
Cc1cccc(-n2ccnc2SCC(=O)Nc2cccc(S(=O)(=O)NC3=NCCC3)c2)c1C,8%,7,-22%,?,10,?
Cc1ncc2c(c1CNC(=O)c1cncs1)CCN(C(=O)c1cc(F)c(F)cc1F)C2,.,.,.,-22%,.,3%[9.04 µM]
CCN1CCN(S(=O)(=O)c2ccc(C(C)(C)C)cc2)CC1,.,1,-8%,-14%,16,1%
O=C(CSc1nnc(CNC(=O)c2ccccc2F)n1-c1ccccc1)Nc1ccccc1F,-2%,.,.,-7%,.,2%
CCN(CC)S(=O)(=O)c1ccc(NC(=O)CCc2c(C)nc3cc(-c4ccc(Cl)cc4)nn3c2C)cc1,6%,.,.,3.7µM*,.,4.6µM*
CCOC(=O)C1=C(C)OC(N)=C(C#N)C1c1cccc(C)c1 (stereo unspecified),-4%,5,8%,-1%,-8,0%
Oc1cc2c(cc1O)C(c1ccccc1)CNCC2 (stereo unspecified),-4%[56.1 µM],-2,.,26µM*!,-3,?
COc1cccc(-c2nc3nc(C)cc(C)n3c2Nc2ccc3c(c2)OCCO3)c1,.,6,.,26µM*,.,?
Cc1cc(C)c(OCC(=O)OCC(=O)N2c3ccccc3CC2C)c(C)c1 (stereo unspecified),-12%,23,?,-6%,4,-11%
Cc1ccc(C2(c3noc(CN(C)Cc4ccccn4)n3)CCCC2)cc1,0%,-1,-12%,16µM*,7,?
CCOc1ccc(NC(=O)CN(C)C(=O)CCCOc2ccc(Br)cc2)cc1OCC,6%[0.505 µM],-7,-18%,?,-1,18µM*
COc1ccc(C(CC(=O)O)c2ccc3c(c2)OCO3)cc1 (stereo unspecified),.,17,6%,6%,-1,19%
O=C1N[C@@H](Cc2ccccc2)C(=O)N2[C@@H]1C[C@@]1(Br)c3ccccc3N(S(=O)(=O)c3ccccc3)[C@@H]21,.,-2,.,-26%,4,-18%
CCOC(=O)CNC(=O)CNC(=O)c1ccc(OC(C)C)cc1,.,1,?,-2%,-4,0%
CCOc1ccccc1CNC(=O)CSc1n[nH]c(-c2ccccc2Cl)n1,3%,.,.,23µM*,.,13µM*
CSCCC(C(=O)NC1CCCC1)n1c(C2CCCC2)nc2ccccc21 (stereo unspecified),.,-88*,.,?,.,?
Cc1ccc(CCN2CC(C(=O)NC3CCCC3)CC2=O)cc1 (stereo unspecified),-1%,-1,9%,-4%,-8,-25%
Cc1ccc(C(=O)c2ccccc2C(=O)OCC(=O)Nc2ccc(SC(F)F)cc2)cc1,0%,-26,?,18µM*,2,?
CC(=O)c1ccc(N2CCN(C(=S)Nc3ccc(Cl)c(Cl)c3)CC2)cc1,0%,2,0%,-27%,11,?
CCc1nc(Nc2ccncc2)c2oc3ccccc3c2n1,3%,-59*,?,2.3µM*,6,5.8µM*
COc1ccc(NC(=S)N2CCN(Cc3cccc(F)c3)CC2)c(OC)c1,2%,26,-2%,21µM*,-2,23µM*
COc1cccc(C(=O)C2CCCN(Cc3cccc(-n4cccn4)c3)C2)c1 (stereo unspecified),.,?,-17%,?,-11,?
Cc1c(Cc2ccccc2)sc(NC(=O)C(C)(C)C)c1C(N)=O,-8%,0,-7%,29µM*,4,16µM*
CN1CCCc2cc(C=O)ccc21,1%,-8,21%,-11%,-16,-3%
COc1ccc(-c2c(C)nn3c(N4CCN(Cc5ccccc5)CC4)cc(C)nc23)cc1OC,3%,8,4.6µM*,23µM*,3,23µM*
Cc1cc(=O)oc2c(C)c(OCC(=O)N3CCN(C(=O)C4COc5ccccc5O4)CC3)ccc12 (stereo unspecified),4%,-6,?,16µM*,19,?
CCCc1cc(=O)oc2c(C)c(OC(C)C(=O)NCCN3CCOCC3)ccc12 (stereo unspecified),2%,0,-2%,3%,17,-2%
